G9a block: blocks human histone lysine methyltransferase G9a | Potency, µM (titrated, usually from 102 µM), for inactives: at the top dose activity, negative = inhibition, actives largely listed as inhibitors | G9a H3K9 monomethylation, AlphaScreen, 2 h | 350,000 tested, 8.8% active | AID 504332; further: potency means the concentration at half of the fitted maximal effect; on the % scale 0 is the no-effect control and ±100 the full control effect; nearly all actives have a fitted effect of over 75% in size
Target sequence (Q96KQ7 913-1193 limits assumed): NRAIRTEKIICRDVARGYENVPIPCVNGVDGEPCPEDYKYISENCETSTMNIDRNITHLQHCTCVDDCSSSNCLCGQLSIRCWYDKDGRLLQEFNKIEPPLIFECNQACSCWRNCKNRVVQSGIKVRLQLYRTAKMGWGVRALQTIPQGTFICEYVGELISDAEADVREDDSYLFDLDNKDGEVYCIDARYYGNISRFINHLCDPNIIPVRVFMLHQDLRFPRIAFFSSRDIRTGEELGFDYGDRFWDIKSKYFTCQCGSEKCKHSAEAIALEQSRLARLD
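Readings reflect AlphaScreen signal from monomethyl-H3K9 antibody detection. HMT at 20 nM; substrate b-H3K9 500 nM; cofactor SAM 20 uM; 2 h RT reaction; compounds tested as titrations in qHTS with 15 min preincubation.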
BAZ2B block: inhibitors of human BAZ2B bromodomain. AlphaScreen BAZ2B-H3K14Ac peptide displacement. 360,000 tested, 4.4% active. Potency, µM (highest dose often 114 µM), for the others: at the highest dose activity change, negative = inhibition, actives largely listed as inhibitors; further: potency means the concentration at half of the fitted maximal effect; on the % scale 0 is the no-effect control and ±100 the full control effect; nearly all actives have a fitted effect of over 60% in size
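Multi-concentration screen (max 110 uM) measuring displacement of acetylated histone H3 peptide from BAZ2B by AlphaScreen, using 50 nM protein, 50 nM peptide and 10 ug/mL streptavidin donor plus Ni-chelate acceptor beads.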
PLK1 PBD block: inhibitors of human PLK1 polo-box domain binding; 360,000 tested, 2.8% active; Potency, µM, without a hit: max response, negative = inhibition, usual class: inhibitors; P53350; Plk1 PBD binding of FITC phosphopeptide, fluorescence polarization; AID 720504; further: potency means the concentration at half of the fitted maximal effect; series mostly up to about 57 µM; on the % scale 0 is the no-effect control and ±100 the full control effect; nearly all actives have a fitted effect of over 65% in size
PI5P4Ka inh: blocks human PI5P4K alpha kinase activity | P48426 | 330,000 tested, 1.2% active | PI5P4Kalpha enzyme, ADP-Glo luminescence, 60 min; hits give low values | AID 652105 | max response, %; active means max response of -50% or lower; inconclusive means between -30% and -50%; inactive means -30% or higher; further: value at the top dose of about 77 µM; on the % scale 0 is the no-effect control and ±100 the full control effect
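Quantitative HTS of the MLSMR library against PI5P4Kalpha with substrate. ATP added last at 5 microM final; room temperature, 60 minutes. Remaining ATP depleted, ADP converted and read as luminescence.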
HP1b binding inh: blocks HP1-beta chromodomain binding to methylated histone tails | AID 540317 | AlphaScreen HP1-beta / biotin-H3K9me3 peptide binding | 390,000 tested, 0.56% active | Potency, µM (top dose mostly 114 µM), for inactives: top-dose activity change, negative = inhibition, most hits filed as inhibitors | P83916; further: potency means the concentration at half of the fitted maximal effect; nearly all actives have a fitted effect of over 70% in size
Target sequence (P83916 whole entry, looked up): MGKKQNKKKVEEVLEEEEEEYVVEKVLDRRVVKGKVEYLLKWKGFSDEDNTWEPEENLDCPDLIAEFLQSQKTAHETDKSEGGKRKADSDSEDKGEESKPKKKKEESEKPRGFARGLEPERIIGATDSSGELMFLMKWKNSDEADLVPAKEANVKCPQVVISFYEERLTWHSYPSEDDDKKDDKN
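AlphaScreen: HP1-beta (50 nM) preformed 30 min with biotin-H3(1-18)K9me3 peptide (50 nM) in PBS pH 7.4, 0.01% Tween-20. Compound added for 30 min at RT, then streptavidin donor/nickel chelate acceptor beads (10 ug/mL) for 30 min.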
JMJD2A Tudor: JMJD2A Tudor domain (human) inhibition; O75164; AlphaScreen JMJD2A-Tudor / H3K4me3 peptide binding; Potency, µM (doses to about 114 µM), for inactives: at the highest dose activity change, negative = inhibition, usual class: inhibitors; 390,000 tested, 4.4% active; further: potency means the concentration at half of the fitted maximal effect; on the % scale 0 is the no-effect control and ±100 the full control effect; nearly all actives have a fitted effect of over 50% in size
The depositor's hits bear a star; ? = inconclusive; / = not tested or not shown; [ ] = another dose, or the depositor's remark. The list is not random: actives were taken first. Their share in the collection is about 12%. Unless noted, the call rests on the fitted dose curve; in most records, active means well fitted curve in the direction sought with a large enough effect; inconclusive means small, poorly fitted or top-dose-only effect, or another doubt; inactive means no such curve, though single readings can be large; an effect the other way counts as inactive or inconclusive.

SMILES	G9a block	BAZ2B block	PLK1 PBD block	PI5P4Ka inh	HP1b binding inh	JMJD2A Tudor
Cc1ccc(/C=C/C(=O)N2CCc3ccccc32)o1	22µM*	45µM*	?	-75*	45µM*	40µM*
NC(Cc1ccc(Cl)cc1)c1csc(Nc2ccc(-c3ccccc3)nn2)n1 (centres undefined)	/	/	-17%	-20	/	/
C=CCC1(CC=C)CCCN1C(=O)CC1C(=O)NCCN1Cc1cccc(OC)c1OC (centres undefined)	-26%	-17%	-11%	2	23%	-12%
CC(OC(=O)c1ccccc1CCc1ccccc1)C(N)=O (centres undefined)	20%	2%	-8%	-11	38%	-8%
Cc1[nH]n(-c2ccccc2)c(=O)c1/C=N/NC(=O)COc1ccccc1[N+](=O)[O-]	2%[59 µM]	79µM*	-13%	-19	15%	79µM*
CCN1CCN(CCn2c(=S)[nH]c3ccccc3c2=O)CC1	?	3%	-2%	1	31%	-30%
CN(C)C(=O)c1cccc(-c2cnc3c(NC=O)cc(-c4ccccc4Cl)cn23)c1	/	/	-20%	-65*	/	/
Cc1ccc2nc(C(=O)O)c(C(=O)O)nc2c1	35µM*	?	-8%	/	-13%	40µM*
CCc1ccc(CNC(=O)c2ccc3nc(SCc4ccc(F)cc4)n(C)c3c2)cc1	29%[59 µM]	7%	/	/	78%	-10%
COc1ccc(-c2cn3c(C)c(C(=O)Nc4cc(NC(C)=O)ccc4OC)sc3n2)cc1	14µM*	-23%	6%	/	5%	-12%
Cc1ccc(C(=O)CSc2ccccn2)cc1	8.9µM*	11%	19µM*	2	25%	8%
COc1ccc(-n2cc(-c3ccc4c(c3)OCO4)n(CC(=O)Nc3cccc(C)c3C)c2=O)c(OC)c1	5µM*	?	/	/	-20%	?
Clc1ccc(CCNc2nc3cc(Cl)c(Cl)cc3n3cnnc23)cc1	9%[59 µM]	1%	/	/	12%	-10%
COc1ccc(-n2c(-c3cccc(C)c3[N+](=O)[O-])n[nH]c2=S)cc1	3.2µM*	-5%	?	-12	?	?
CC1CCN(CCC(=O)Nc2nccs2)CC1	19%	0%	2%	5	38%	-11%
CCCC(=O)Nc1ccc2nc(SCC(=O)Nc3nccs3)sc2c1	?	?	-4%	-15	-10%	79µM*
COCc1[nH]nc2c1C(c1ccc(OC)c(OC)c1)C(C#N)=C(N)O2 (centres undefined)	-13%	12%	-13%	2	43%	-16%
COc1cccc(C2=NOC(C(=O)Nc3cc(C)nn3-c3ccccc3)C2)c1OC (centres undefined)	45µM*	10%	-12%	0	17%	6%
CCOc1ccc(C(=O)NC2CCCCCCC2)cc1	/	/	3%	7	28%	12%
O=C(Nc1cccc(F)c1)C1CCN(S(=O)(=O)c2ccc3[nH]c4c(c3c2)CCCCC4)CC1	-47%[59 µM]	-24%	/	/	-10%	?
O=c1cc(-c2ccccc2)oc2ccccc12	-1%[12.7 µM]	-5%	-3%	1	25%	-12%
COC(=O)c1ccccc1CSc1nsc(/C=C/N(C)C)c1C#N	0%[2.33 µM]	45µM*	9.5µM*	-57*	?	50µM*
COc1ccc(C(c2nnnn2C(C)(C)C)N2CCN(c3nc4ccccc4s3)CC2)cc1OC (centres undefined)	-41%	79µM*	-28%	3	-11%	14%[11.4 µM]
NS(=O)(=O)c1cccc(NC(=O)CSc2nnc(NC3CC3)s2)c1	/	/	-3%	-14	/	/
COc1cc(CC(=O)N2c3ccccc3N=C(c3ccccc3)C2C(=O)NCc2ccccc2)cc(OC)c1 (centres undefined)	/	/	0%	3	/	/
SMILES	G9a block	BAZ2B block	PLK1 PBD block	PI5P4Ka inh	HP1b binding inh	JMJD2A Tudor
CCc1ccc(OCC(O)CN2CCCC2)cc1 (centres undefined)	-3%	-2%	8%	-1	38%	-3%
CCOC(=O)CN1C(=O)N(CC)C(C)=C(C(=O)OC)[C@@H]1c1ccccc1	43%[59 µM]	-2%	-1%	0	31%	-11%
Cc1cccc(NC(=O)CSc2nc3ccccc3nc2N2CCC(C)CC2)c1	119%[59 µM]	42%	/	/	109%	53%
Cc1ccc(C(=O)NCC(c2ccc3c(c2)OCO3)N2CCN(C)CC2)cc1C (centres undefined)	7%[59 µM]	2%	/	/	14%[57 µM]	-13%
Cc1ccc(NC(=O)Nc2nnc(N3CCCC3)s2)cc1C	-48%[59 µM]	?	/	/	11%	-32%
OC(COCc1cccs1)CN1CCN(c2cccc(Cl)c2)CC1 (centres undefined)	10µM*	50µM*	-8%	10	?	2.8µM*
Cc1ccc(Cc2c(-c3ccc(C#N)cc3)nc3ccc(Cl)cn23)cc1	/	/	-9%	0	/	/
COc1ccc(-n2nnc3c(SC(C(C)=O)C(=O)N(C)C)ncnc32)cc1 (centres undefined)	/	-26%	24µM*	-9	?	-32%
C=CCn1c(=O)c(C(=O)NC2CC2)c(O)c2cc(OC)c(OC)cc21	14%	-17%	-8%	5	75%	-16%
Cc1n[nH]c(=S)n1-c1ccc(Cl)cc1	?	-2%	?	1	36%	2.5µM*
COCCSc1nnc(NS(=O)(=O)c2ccccc2)s1	28µM*	?	?	-17	26%	-6%
COC(=O)c1cccnc1-n1c(=O)c2cccnc2n(CC(=O)Nc2ccccc2F)c1=O	-8%[59 µM]	0%	/	/	17%	-2%
CN1CCN(c2ncc3nc(-c4cccc(C#N)c4)c(=O)n(C)c3n2)CC1	-18%[0.501 µM]	/	/	/	/	/
O=c1oc2ccc([N+](=O)[O-])cc2c(N2CCOCC2)c1[N+](=O)[O-]	?	-3%	/	/	/	/
C=CCN1C(=O)c2ccc(C(=O)OCC(=O)N(CC)c3c(N)n(Cc4ccccc4)c(=O)[nH]c3=O)cc2C1=O	/	/	-3%	2	27%	-5%
CC1CN(Cc2ccc(C#N)cc2Cl)CC(C)O1 (centres undefined)	35µM*	-6%	-9%	3	33%	?
Cn1nnnc1SCC(=O)c1ccco1	?	-24%	-20%	4	45%	-7%
O=C(/C=C/c1ccc(O)c(O)c1)c1ccccc1O	13µM*	40µM*	10%	-1	45µM*	3.5µM*
O=C1C2C3C=CC(CC3)C2C(=O)N1c1ccc([N+](=O)[O-])cc1 (centres undefined)	32µM*	-4%	-7%	1	19%	-6%
CCOC(=O)c1[nH]c(C)c(C(=O)N2CCN(c3cccc(Cl)c3)CC2)c1C	?	50µM*	-1%	/	-14%	?
Cc1c(Cl)c(-c2n[nH]c(=S)n2Cc2ccco2)nn1C	7.9µM*	-9%	-7%	2	20%	8.9µM*
O=C(O)CCNc1ccc2c(c1)OCCO2	?	-9%	-7%	1	1%	45µM*
COC(=O)Cn1c(=O)c(=O)n(CC(=O)OC)c2ccccc21	15%[59 µM]	-31%	?	-2	-8%	-31%
CCN(CC)S(=O)(=O)c1ccc(OC)c(-n2cnnn2)c1	1%[59 µM]	-6%	-12%	4	55%	-3%
